High-throughput results (PubChem BioAssay)
Sampled rows, rich in hits. Any-hit rate of the full collection: about 19%.
DT40 TDP1 CPT: DT40-hTDP1 cell growth loss with CPT; chicken DT40 Tdp1-/-;hTDP1 cells + 20 nM CPT, ATP luminescence, 48 h; hit rate 12% among 420,000; Potency, µM (top dose mostly 46.2 µM), usual class: inhibitors; note: nearly all actives have a fitted effect of over 55% in size
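Chicken DT40 Tdp1-/- cells complemented with human TDP1, 400 cells/well, exposed to compounds plus 20 nM camptothecin for at least 48 h at 37 C; viability read as ATP content by CellTiter-Glo luminescence.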
HT1080 IDH1KD tx: toxicity to HT-1080 IDH1 knockdown cells (counter line); Potency, µM (titrated, usually from 46.1 µM), actives largely listed as cytotoxic; HT-1080 IDH1 knockdown viability, ATP luminescence, 48 h; hit rate 2% among 360,000
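Viability of IDH1-knockdown HT-1080 fibrosarcoma cells was assessed by CellTiter-Glo after 48 h at 37 °C with titrated compound; concentration-effect curves were classified by fit quality and response size.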
IL-1B inflam inh: inhibitors of inflammasome signaling (IL-1 beta secretion); THP-1 LPS/ATP IL-1B secretion, AlphaLISA, 16 h; stronger effect = lower value; activity change, % at 57.5 µM; hit rate 4.7% among 360,000; AID 743279; in the data active = activity change below about -50%; inconclusive = mostly about -30% to -49%
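THP-1 cells pretreated 1 hr with compounds (up to 57.5 uM final), then stimulated with LPS (250 ng/mL final) plus ATP (1.25 mM final); secreted IL-1B measured by AlphaLISA after 16 hr, decreased signal indicating inhibition.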
HT1080NT lethal: kills 2HG-producing HT-1080-NT fibrosarcoma cells; HT-1080-NT fibrosarcoma viability, CellTiter-Glo ATP luminescence, 48 h; Potency, µM (series often up to 46.1 µM), hits mostly cytotoxic; hit rate 1.6% among 360,000; AID 686970;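 note: NT is the 2HG producing partner of a matched IDH1 knockdown line; nearly all actives have a fitted effect of over 55% in size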
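Viability by CellTiter-Glo luminescence after 48 h compound exposure at 37C of HT-1080-NT cells (750/well, RPMI, 5% FBS). % activity scaled between DMSO wells and medium-only wells, then curve-fitted and categorized by curve class.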
DT40 TDP1 no CPT: qHTS for Inhibitors of human tyrosyl-DNA phosphodiesterase 1 (TDP1): qHTS in cells in absence of CPT | DT40 Tdp1-/- hTDP1 cells, no CPT, ATP luminescence, 48 h | Potency, µM (top dose mostly 46.2 µM), usual class: inhibitors | hit rate 15% among 420,000; note: nearly all actives have a fitted effect of over 55% in size
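DT40 Tdp1-/-;hTDP1 cells, no CPT (DMSO vehicle only), 400 cells/well; compounds pin-transferred; ≥48 hr, 37 °C; CellTiter-Glo 30 min RT dark, luminescence read.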
A number is an active result; n = inactive; u = inconclusive; x = no result given. Unless noted, calls come from the whole dose curve; as a rule, active = well fitted curve in the direction sought with a large enough effect; inconclusive = small, poorly fitted or top-dose-only effect, or another doubt; inactive = no such curve, though single readings can be large; an effect the other way counts as inactive or inconclusive.

SMILES	DT40 TDP1 CPT	HT1080 IDH1KD tx	IL-1B inflam inh	HT1080NT lethal	DT40 TDP1 no CPT
CN1CC(C(=O)c2ccc(Cl)cc2)C(c2ccc(N(C)C)cc2)C1 (configuration not stated)	21µM	n	u	n	u
COc1ccc(C(=O)N2Cc3cnnn3-c3ccccc3C2C#N)cc1 (configuration not stated)	n	n	n	n	n
CC(C)(C)NS(=O)(=O)c1cccc(S(=O)(=O)c2cccc(S(=O)(=O)NC(C)(C)C)c2)c1	23µM	u	n	u	u
COC(=O)C1=C(c2ccc(F)cc2OCc2ccccc2)C[C@@H]2CC[C@H]1N2C(=O)NCc1ccc(C(F)(F)F)cc1	23µM	n	-52	n	u
C=CCOC(=O)COc1cc(C)cc2oc(=O)c3c(c12)CCC3	n	n	n	n	n
CCc1nc2c(OCc3ccc(C(F)(F)F)cc3)cccn2c1N(C)C(=O)C(C)C	u	n	n	n	25.9µM
O=C(Oc1ccnc2cc(Cl)ccc12)N1CCOCC1	n	n	n	n	u
c1ccc(CCCN2CCN(CCOC(c3ccccc3)c3ccccc3)CC2)cc1	9.2µM	23µM	n	23µM	13µM
Cc1cccc(-n2c(/C=C/c3cccc4ccccc34)nc3ccccc3c2=O)c1	9.2µM	x	x	x	6.51µM
CCOP(=O)(Cc1cc(C(C)=O)c(C)o1)OCC	n	n	n	n	n
O=P(O)(O)/C=C(\Cl)c1ccccc1	n	n	n	n	n
COc1ccccc1N=c1scc(-c2ccc(S(=O)(=O)N3CCCC3)cc2)n1C	5.17µM	x	x	x	2.91µM
CN1C(=O)N(C)C(=O)C(CCc2ccncc2)(Cc2ccc3c(c2)OCO3)C1=O	u	u	n	n	16.4µM
Cn1ccc2c(-c3ccc(F)nc3)cc3c(c21)C1CCC3C1 (configuration not stated)	u	n	n	n	u
C[C@H](O)[C@H]1CC[C@H]2[C@@H]3CCC4=CC(=O)CC[C@]4(C)[C@H]3CC[C@]12C	n	n	n	n	n
Cc1oc(-c2ccc(Cl)cc2)nc1CS(=O)CC(=O)N1CCC2(CC1)OCCO2 (configuration not stated)	n	n	n	n	n
Nc1c(C(=O)NCCc2ccccc2)c2nc3ccccc3nc2n1CCN1CCOCC1	20.6µM	u	-86.2	17.8µM	16.4µM
FC(F)(F)c1ccc2c(c1)N(CCCN1CCN(CCCl)CC1)c1ccccc1S2	8.2µM	u	-116	u	8.2µM
CC(=O)OC1C(=O)[C@]2(C)C(O)CC3OC[C@]3(OC(C)=O)C2[C@@H](OC(=O)c2ccccc2)[C@]2(O)CC(O)C(C)=C1C2(C)C (some centres not stated)	u	x	x	x	3.66µM
Clc1ccc(Cl)cc1	n	x	x	x	n
O=C(OC1Cc2c(O)cc(O)cc2OC1c1cc(O)c(O)c(O)c1)c1cc(O)c(O)c(O)c1 (configuration not stated)	n	x	x	x	u
CC(C)(C)c1cc(O)ccc1O	1.7µM	x	x	x	1.2µM
C[N+](C)(C)Cc1ccccc1	n	n	n	n	n
CCCCn1c(C)c(C(=O)OCC)c2c(CN3CCOCC3)c(O)ccc21	n	n	-60	n	n
O=C1OC(=O)C2C1[C@@H]1CC[C@H]2O1 (some centres not stated)	n	u	n	u	n
SMILES	DT40 TDP1 CPT	HT1080 IDH1KD tx	IL-1B inflam inh	HT1080NT lethal	DT40 TDP1 no CPT
CN(C)c1ccc(C=C2C=CC=C2)cc1	u	n	n	n	u
COC(=O)C[C@](O)(CCCC(C)(C)O)C(=O)O[C@@H]1C(OC)=CC23CCCN2CCc2cc4c(cc2[C@H]13)OCO4 (some centres not stated)	0.013µM	x	x	x	0.0094µM
CCCN(CCC)C(=O)C(CCC(=O)OCCCN1CCN(CCOC(=O)Cc2c(C)n(C(=O)c3ccc(Cl)cc3)c3ccc(OC)cc23)CC1)NC(=O)c1ccccc1 (configuration not stated)	13.3µM	x	x	x	10.6µM
Cc1ccccc1NCC(=O)N/N=C/C(Br)=C/c1ccccc1	5.2µM	18µM	u	u	13µM
CCN(CC)C(=O)c1ccc(NC(=O)CNC(C)c2cccc3ccccc23)cc1 (configuration not stated)	n	n	n	n	u
CC(C)(C)C(=O)OC[N+](C)(C)CCOC(=O)C(O)(c1ccccc1)C1CCCC1 (configuration not stated)	n	n	u	n	n
CC1CCC(NCCc2ccc3c(c2)OCO3)CC1 (configuration not stated)	u	n	n	n	u
C[C@]12CC[C@H](O)C[C@@H]1CC[C@H]1[C@H]3CCC(=O)[C@@]3(C)CC[C@@H]12	u	n	n	n	18.4µM
C[C@]12CCC3C(CC[C@H]4C[C@H](OC(=O)c5cccnc5)CC[C@]34C)C1CCC2=O (some centres not stated)	u	n	n	n	23.1µM
C=CCN1CCCC1CNC(=O)c1cc2[nH]nnc2cc1OC (configuration not stated)	n	n	n	n	u
COC(=O)C1=C(c2ccc(F)cc2OCc2ccccc2)C[C@@H]2CC[C@H]1N2C(=O)NCc1ccccc1	u	n	u	n	u
Clc1ccc(Cn2ccnc2)cn1	n	n	n	n	n
CCOc1cccc(CC(=O)NCc2ccc3c(c2)CCN3C(=O)c2cccc(C)c2)c1OCC	20.6µM	x	x	x	20.6µM
CCNC(=O)C1OC(n2cnc3c(N)ncnc32)C(O)C1O (configuration not stated)	n	u	u	u	n
CCOC(=O)c1c(C)n(Cc2ccccc2)c2ccc(OCC(O)CN3C(=O)CNC3=O)cc12 (configuration not stated)	u	n	n	n	14.6µM
Cc1cc(OC(=O)CCNC(=O)OC(C)(C)C)c2c3c(c(=O)oc2c1)CCC3	u	n	n	n	21µM
Cc1ccc(NC(=O)Cn2cc(C(=O)c3ccccc3)c3ccccc32)c(C)c1	u	x	x	x	n
Clc1ccc(CCC(Cn2ccnc2)Sc2c(Cl)cccc2Cl)cc1 (configuration not stated)	u	u	n	u	25.9µM
CCc1ccc(NC(=O)CN2C(=O)C3(SCC(=O)N3c3ccc(F)c(F)c3)c3ccccc32)cc1 (configuration not stated)	18µM	x	x	x	u
